NPR1 antag – Natriuretic polypeptide receptor (hNpr1) antagonism - Primary qHTS; Atrial natriuretic peptide receptor 1 (Homo sapiens), P16066; HEK293 hNpr1 GloSensor cGMP, ANP-stimulated luminescence; Potency, µM (top dose mostly 46.3 µM), for the others: at the highest dose activity change, negative = inhibition, hits mostly inhibitors; 76,000 compounds, 1.6% hits; AID 1347048, 2019; calls by dose curve; note: % is set by controls: 0 for no effect and ±100 for the full control effect; nearly all actives have a fitted effect of over 60% in size
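HEK293 cells stably expressing human Npr1 and cGMP GloSensor pGS-40F, loaded 2 h with 2% GloSensor reagent, given compound 30 min at room temperature. Luminescence read before and 20 min after 0.1 nM hNppA.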
HEK293 tox – Cytotoxic Profiling in HEK 293 Cell Line of Diverse Libraries Using Quantitative High-Throughput Screening | HEK 293 viability, ATP luminescence (CellTiter-Glo), 48-72 h | Potency, µM (series often up to 115 µM), for the others: top-dose activity change, negative = cytotoxicity, hits mostly inhibitors | 94,000 compounds, 6.6% hits; note: % is set by controls: 0 for no effect and ±100 for the full control effect; nearly all actives have a fitted effect of over 60% in size
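Read-out: CellTiter-Glo ATP luminescence. Cells: HEK 293, 250 cells/well. Exposure: 48 or 72 hr, 37 degree Celsius.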
FLuc inh-1 – Firefly luciferase inhibition profiling of diverse chemical library using quantitative high-throughput screening | purified P. pyralis luciferase, luminescence, biochemical | Potency, µM (doses to about 115 µM), usual class: inhibitors | 76,000 compounds, 2.5% hits | AID 1347043, 2019; note: % is set by controls: 0 for no effect and ±100 for the full control effect; nearly all actives have a fitted effect of over 65% in size
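Purified 10nM P. pyralis luciferase with 10uM D-luciferin and 10uM ATP in 50mM Tris acetate pH 7.5, 10mM Mg acetate, 0.01% Tween-20, 0.05% BSA. qHTS titration; luminescence read by CCD imager.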
3T3 cytotox – Cytotoxic Profiling in NIH 3T3 Cell Line of Diverse Libraries Using Quantitative High-Throughput Screening; NIH 3T3 viability, CellTiter-Glo ATP luminescence, 48-72 h; 94,000 compounds, 4.3% hits; Potency, µM (series often up to 96.7 µM), for the others: at the top dose activity change, negative = cytotoxicity, actives largely listed as inhibitors; note: % is set by controls: 0 for no effect and ±100 for the full control effect; nearly all actives have a fitted effect of over 55% in size
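Cytotoxicity is measured as loss of cellular ATP: NIH 3T3 cells (400/well) are exposed to compound for 48 or 72 hr at 37 °C, then CellTiter-Glo luminescence is imaged after 10 min at room temperature.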
FLuc SDR -ATP – Firefly luciferase (FLuc-C-HiBiT) SDR gain of signal screen - without ATP | shares compounds with FLuc inh-1 | Purified FLuc-C-HiBiT, Nano-Glo HiBiT luminescence, no ATP | Potency, µM (doses to about 32.7 µM), for the others: top-dose activation (signal gain), hits mostly activators | 1,300 compounds, 7.8% hits; note: nearly all actives have a fitted effect of over 55% in size
FLuc SDR ATP – Firefly luciferase (FLuc-C-HiBiT) SDR gain of signal screen - plus ATP. shares compounds with FLuc inh-1. purified FLuc-C-HiBiT + ATP, HiBiT complementation luminescence. Potency, µM (top dose mostly 32.7 µM), inactives show at the highest dose activation (gain of signal), usual class: activators. 1,300 compounds, 8.7% hits;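 note: signal reports ligand binding via conformational change of the enzyme rather than luciferase catalysis; % of control where 0% means no effect; nearly all actives have a fitted effect of over 55% in size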
FLuc inh-2 – Firefly luciferase (FLuc-C-HiBiT) enzymatic inhibition screen - Functional assay | shares compounds with FLuc inh-1 | purified FLuc-C-HiBiT enzyme, luciferin luminescence | Potency, µM (top dose mostly 32.7 µM), inactives show at the highest dose activity change, negative = inhibition, hits mostly inhibitors | 1,300 compounds, 42% hits | AID 1963320, 2024; note: % is set by controls: 0 for no effect and ±100 for the full control effect; nearly all actives have a fitted effect of over 70% in size
* hit, by the source's call; i = inactive; ? = inconclusive; . = no result given; [ ] = dose if it differs, or a comment. Shown are actives, neighbours in structure and some others; about 11% of the full set was active somewhere. Unless noted, calls come from the whole dose curve; as a rule, active = well fitted curve in the direction sought with a large enough effect; inconclusive = small, poorly fitted or top-dose-only effect, or another doubt; inactive = no such curve, though single readings can be large; an effect the other way counts as inactive or inconclusive. Potency is the fitted concentration of half-maximal effect.

SMILES | NPR1 antag | HEK293 tox | FLuc inh-1 | 3T3 cytotox | FLuc SDR -ATP | FLuc SDR ATP | FLuc inh-2
COc1ccccc1-c1ccc(CN2CC3CCC(C2)N3c2ccc(C(F)(F)F)cc2)cc1 | . | -22% | . | -11% | . | . | .
N#C/C(=C\c1ccc(-c2cc(Cl)ccc2Cl)o1)C(=O)Nc1ccccc1C(=O)O | . | . | . | . | 4% | 4% | ?
CCn1cc(-c2ccc(C)cc2)cc1C(=O)O | 2% | ? | ? | -19% | 14% | 10% | -13%
COc1ccc(CC(=O)NC2CCc3nnc(C4CC4)n3CC2)cc1 (stereo not drawn) | 2% | 0% | i | -13% | . | . | .
COc1cc(C)ccc1OCc1cc(C(=O)NCc2n[nH]c3c2CCC3)no1 | 0% | ? | 11µM* | ? | 17% | 14% | ?
CCOC(=O)C1=CN(CC(=O)Nc2ccc(C)cc2C)S(=O)(=O)N=C1C | -11% | -16% | i | -26% | . | . | .
CCc1nc(-c2ccc(OC3CCN(C(=O)C4CC4)C3)cc2)no1 (stereo not drawn) | ? | ? | 7.9µM* | ? | 27% | 20% | ?
Cc1ccc(-c2cc3c(=O)n(CCNC(=O)c4nn(C)c5ccccc45)ccn3n2)c(C)c1 | -24% | ? | 1.4µM* | ? | ? | ? | 1.6µM*
Cc1cccc(NC(=O)c2c(N)sc3c2CCC(C)C3)c1 (stereo not drawn) | . | . | . | . | 8% | 7% | ?
N#Cc1cccc(C(=O)N2CC(COc3ccccc3)C3(C2)CN(c2ccccc2)C3)c1 (stereo not drawn) | -1%[70.6 µM] | ? | i | -18%[138 µM] | . | . | .
c1ccc(Nc2cc3c(cn2)CN(Cc2ccsc2)CCN3)cc1 | -25%[70.6 µM] | ? | 10µM* | 56µM* | 19%[49.3 µM] | 15%[49.3 µM] | 14µM*
O=C(Nc1ccc(O)c(-c2nc3ccccc3s2)c1)c1cc2ccccc2o1 | . | . | . | . | 14% | 10% | -1%
Cc1ccc2c(n1)N(C)[C@H](CO)CCN(Cc1ccccc1F)C2 | -2%[70.6 µM] | -15%[172 µM] | i | -31%[174 µM] | . | . | .
CCN1C(=O)C2(CCN(S(=O)(=O)c3cc(F)ccc3OC)CC2)c2ccccc21 | -12% | ? | i | ? | . | . | .
COc1cc(OC)c(NC(=O)Cn2c(SCc3ccccc3F)nc3cccnc32)cc1Cl | . | . | . | . | 18% | 12% | -8%
c1ccc(-c2noc(-c3ccc4ccccc4c3)n2)cc1 | . | . | . | . | 36% | ? | 0.7µM*
O=C(NC1CC1)C1COC2(CCN(C(=O)c3cccc(Cl)c3)CC2)N1C(=O)c1cccc(F)c1 (stereo not drawn) | -5% | -37% | i | ? | . | . | .
O=C(c1ccco1)N1CCC(Cc2nc(-c3ccccc3)no2)CC1 | ? | ? | i | ? | . | . | .
O=C(NCc1ccco1)c1cccc2c1CCN2C(=O)Nc1ccc(F)cc1 | ? | ? | 2.2µM* | ? | ? | 1.8µM* | 1.1µM*
O=C(c1n[nH]c2ccccc12)N1CCC2(CC1)N(c1ccccc1)C(=O)CS2=O (stereo not drawn) | 3% | 3% | i | -7% | . | . | .
COCCNC(=O)[C@H]1C[C@H](Oc2cccnc2)CN1C(=O)NCc1ccc(OC)cc1 | -1% | -6% | i | i | . | . | .
Cc1cccc(-n2ncc3c(N4CCCC(C)C4)ncnc32)c1 (stereo not drawn) | . | . | . | . | 3.9µM* | ? | 0.7µM*
CC(=O)Nc1cccc(-c2cc3c(ccn3Cc3ccncc3)c(N3CCOCC3)n2)c1 | 2%[70.6 µM] | -18%[172 µM] | i | ? | . | . | .
COc1ccc(C(=O)N[C@@H]2CN(C(=O)Nc3ccc(OC(F)(F)F)cc3)CCC[C@H]2O)cc1 | ? | 40µM* | 8.9µM* | 45µM* | 16% | 12% | ?
CCS(=O)(=O)c1ccccc1C(=O)Nc1ccc(-c2nc3ccccc3s2)cc1 | . | . | . | . | 19% | 8% | -9%
SMILES | NPR1 antag | HEK293 tox | FLuc inh-1 | 3T3 cytotox | FLuc SDR -ATP | FLuc SDR ATP | FLuc inh-2
Fc1ccc(-c2cnc([C@@H]3COCCN3Cc3ccncc3)[nH]2)cc1 | -3%[70.6 µM] | -5%[172 µM] | i | ? | . | . | .
Cc1noc(C)c1CC(=O)N1CCC(Cc2noc(C3CC3)n2)C1 (stereo not drawn) | 0% | 1% | i | -3% | . | . | .
Cc1noc(C)c1CC(=O)N1CCc2nnc([C@@H]3C[C@@H](O)CN3C(C)C)n2CC1 | 7% | 4% | i | 3% | . | . | .
COCCN1C(=O)CS(=O)(=O)C12CCN(C(=O)c1cc(C)ccc1C)CC2 | -14% | -24% | i | -16% | . | . | .
Cc1ccc(N2C(=O)c3n[nH]c(C)c3C2c2ccc(Cl)cc2)cc1 (stereo not drawn) | . | . | . | . | 17% | 12% | ?
O=C(Nc1ccccc1)N1C[C@@H](F)[C@@H](OCc2nc3ccc(F)cc3[nH]2)C1 | -15%[70.6 µM] | -7%[172 µM] | i | -18%[138 µM] | . | . | .
c1ccc(CCc2nc3nccc(-c4ccc5c(c4)OCCCO5)n3n2)cc1 | -7% | ? | i | ? | . | . | .
COc1ccc(NC(=O)C2CCN(C(=O)c3ncn4c3COC(c3ccccc3)C4)CC2)cc1OC (stereo not drawn) | -2% | 12% | 5.6µM* | 0% | 13% | ? | 3.5µM*
c1ccc(CN2CCNc3cc(-c4ccoc4)ncc3C2)cc1 | -12%[70.6 µM] | ? | ? | ? | . | . | .
COc1ccccc1N1CCN(C(=O)[C@@H]2Cc3c[nH]c4cccc(c34)[C@H](CC(C)C)N2)CC1 | -2% | ? | i | ? | . | . | .
O=C(NCc1ccc(F)cc1)N1CC(Oc2ccc(-c3nc(-c4ccccc4)no3)cc2)C1 | 0.63µM* | ? | 2.2µM* | -19% | 16% | 14% | 0%
O=C(Nc1ccccc1)c1nc2c(o1)CCN(Cc1ccccc1)CC2 | 13µM* | ? | 1µM* | ? | 27%[49.3 µM] | ? | 4.5µM*

Bioassay records deposited in PubChem by National Center for Advancing Translational Sciences (NCATS).
